Several values for one entry are separate records, joined by “and”; a condition that tells them apart may be missing. Equal values may be shown once. Records with an inconclusive call do not appear. Activity calls are given as the source filed them. Unless noted, calls come from the whole dose curve; as a rule, active = well fitted curve in the direction sought with a large enough effect in the repeat runs; inconclusive = weak or mixed curves; inactive = no such curve, though single readings can be large; an effect the other way counts as inactive or inconclusive.
Assays:
[1] = target: Thyrotropin receptor (Homo sapiens) (UniProt P16473); assay: qHTS assay to identify small molecule agonists of the thyroid stimulating hormone receptor (TSHR) signaling pathway (AID 1224843; calls by dose curve; note: nearly all actives have a fitted effect of over 45% in size)
Chain of Thyrotropin receptor (Homo sapiens) (P16473 whole entry, looked up): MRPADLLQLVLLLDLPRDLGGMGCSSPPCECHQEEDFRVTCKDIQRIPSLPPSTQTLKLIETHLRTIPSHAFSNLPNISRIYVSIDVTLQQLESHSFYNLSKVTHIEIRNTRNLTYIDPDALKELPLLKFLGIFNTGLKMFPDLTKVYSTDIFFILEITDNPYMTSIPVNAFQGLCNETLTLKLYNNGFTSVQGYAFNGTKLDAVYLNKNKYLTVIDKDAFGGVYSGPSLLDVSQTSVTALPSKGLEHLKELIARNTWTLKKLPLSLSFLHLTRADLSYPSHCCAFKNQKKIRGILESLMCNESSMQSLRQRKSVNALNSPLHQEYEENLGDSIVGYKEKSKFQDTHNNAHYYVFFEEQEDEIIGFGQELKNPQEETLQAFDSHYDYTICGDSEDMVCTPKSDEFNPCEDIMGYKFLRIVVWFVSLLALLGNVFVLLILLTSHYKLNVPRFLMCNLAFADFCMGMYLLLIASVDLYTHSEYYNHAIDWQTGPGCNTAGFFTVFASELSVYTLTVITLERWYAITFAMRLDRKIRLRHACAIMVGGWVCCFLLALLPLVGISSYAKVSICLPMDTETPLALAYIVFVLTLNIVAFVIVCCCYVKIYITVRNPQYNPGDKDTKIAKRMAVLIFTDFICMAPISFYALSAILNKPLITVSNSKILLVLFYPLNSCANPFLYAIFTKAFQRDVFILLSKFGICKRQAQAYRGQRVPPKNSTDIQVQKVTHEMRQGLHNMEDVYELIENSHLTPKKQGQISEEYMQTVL
In short: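 HEK293 cells stably bearing the thyrotropin receptor were plated at 800 cells/well and challenged with compound (30 min, RT). Accumulated cAMP was quantified via cAMP-d2 competing for cryptate-tagged antibody.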

[2] = qHTS assay to identify small molecule agonists of the hypoxia (HIF-1) signaling pathway - cell viability counter screen (AID 1224844; calls by dose curve; note: nearly all actives have a fitted effect of over 50% in size)
In short: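 HRE-bla ME-180 cells, 2,000/well in 0.5% dialyzed FBS medium, treated 17 h at 37C with compounds. Viability read in the same wells as the bla reporter, by CellTiter-Glo luminescence after 30 min at room temperature.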

[3] = qHTS assay to identify small molecule agonists of H2AX (AID 1224845; active = well fitted activation curve with a large enough effect in the signal ratio in the repeat runs, not every such curve was filed as active; the % refers to the signal ratio)
In short: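 Phospho-H2AX Ser139 measured by HTRF (ex 320 nm; em 665 and 620 nm) after 24 hr antibody incubation. Compounds, 15 concentrations, 0.76% DMSO, were applied to CHO-K1 cells for 3hr at 37C before lysis.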

[4] = qHTS assay to identify small molecule agonists of the hypoxia (HIF-1) signaling pathway (AID 1224846; active = well fitted activation curve with a large enough effect in the signal ratio in the repeat runs, not every such curve was filed as active; the % refers to the signal ratio)
In short: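 HRE-bla ME-180 beta-lactamase reporter cells in medium with 0.5% dialyzed FBS, pre-incubated 5 h then exposed to compounds 17 h at 37C, 5% CO2; reporter induction read with CCF4-AM FRET substrate.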

[5] = qHTS assay to identify small molecule agonists of H2AX - cell viability counter screen (AID 1224847; calls by dose curve;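 note: wild-type CHO-K1 cells; top concentration of the series differs between compounds; nearly all actives have a fitted effect of over 30% in size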)
In short: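 For this counter screen, overnight-attached CHO-K1 cells received test compounds (15 concentrations, 0.76% DMSO final); 3 hr later at 37C, CellTiter-Glo reagent was added and luminescence recorded after 30 min at room temperature.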

[6] = qHTS RealTime-Glo MT Cell Viability Assay in HepG2 cells - 24 hour (AID 1224867); note: nearly all actives have a fitted effect of over 50% in size
In short: (§1)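 Cells + NanoLuc/prosubstrate dispensed (600 cells/well) → 5 h at 37 C/5% CO2 → compounds in DMSO transferred → 40 h incubation at 37 C, luminescence read at 0, 8, 16, 24, 32, 40 h.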

[7] = qHTS RealTime-Glo MT Cell Viability Assay in HEK293 cells - 32 hour (AID 1224868); note: top concentration of the series differs between compounds; nearly all actives have a fitted effect of over 50% in size
In short: (§2)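 Tox21 10K qHTS, HEK293, 600 cells/well, RealTime-Glo reagent co-dispensed with cells; 5 h preincubation, compound by pintool, 37 C, luminescence at 0–40 h.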

[8] = A CellTox Green Cytotoxicity Assay to monitor cytotoxicity in HEK293 cells - 0 hour (AID 1224869); note: nearly all actives have a fitted effect of over 50% in size
In short: (§3)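 HEK293 cells, 600/well, were preincubated 5 hours and then exposed to compounds at 37 C for up to 40 hours. A cell-impermeant cyanine dye staining dead-cell DNA was read by fluorescence at 0, 8, 16, 24, 32 and 40 h time points.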

[9] = qHTS RealTime-Glo MT Cell Viability Assay in HepG2 cells - 40 hour (AID 1224870); note: nearly all actives have a fitted effect of over 50% in size
In short: (§4)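 Real-time viability: cells seeded at 600 per well together with NanoLuc and cell-permeant prosubstrate, compounds added after 5 h incubation. Luminescence tracked at 0, 8, 16, 24, 32 and 40 h of exposure.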

[10] = A CellTox Green Cytotoxicity Assay to monitor cytotoxicity in HEK293 cells - 40 hour (AID 1224871); note: nearly all actives have a fitted effect of over 45% in size
In short: as §3

[11] = qHTS RealTime-Glo MT Cell Viability Assay in HEK293 cells - 16 hour (AID 1224872)
In short: as §2

[12] = qHTS RealTime-Glo MT Cell Viability Assay in HepG2 cells - 8 hour (AID 1224873); note: nearly all actives have a fitted effect of over 55% in size
In short: as §4

[13] = qHTS RealTime-Glo MT Cell Viability Assay in HEK293 cells - 40 hour (AID 1224874); conditions: RealTime-Glo luminescence; max response: hits give low values; note: nearly all actives have a fitted effect of over 50% in size
In short: (§5)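 600 cells/well were plated with the nonlytic NanoLuc/prosubstrate reagent, pre-incubated 5 h, then given 23 nL of compound in DMSO. Incubation at 37 C for 40 h, with luminescence from viable-cell-reduced substrate read repeatedly from 0 h.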

[14] = A CellTox Green Cytotoxicity Assay to monitor cytotoxicity in HEK293 cells - 24 hour (AID 1224875); note: series mostly up to about 77 µM; nearly all actives have a fitted effect of over 45% in size
In short: as §3

[15] = A CellTox Green Cytotoxicity Assay to monitor cytotoxicity in HepG2 cells - 16 hour (AID 1224876); note: nearly all actives have a fitted effect of over 45% in size
In short: (§6)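 HepG2 cells, 600/well, preincubated 5 h with CellTox Green dye, then exposed to Tox21 compounds in DMSO at 37 C for up to 40 h. Dead-cell DNA fluorescence read at the indicated time point.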

[16] = qHTS RealTime-Glo MT Cell Viability Assay in HepG2 cells - 32 hour (AID 1224877); note: nearly all actives have a fitted effect of over 55% in size
In short: as §1

[17] = A CellTox Green Cytotoxicity Assay to monitor cytotoxicity in HepG2 cells - 24 hour (AID 1224878); note: nearly all actives have a fitted effect of over 45% in size
In short: as §6

[18] = A CellTox Green Cytotoxicity Assay to monitor cytotoxicity in HepG2 cells - 40 hour (AID 1224879); note: nearly all actives have a fitted effect of over 40% in size
In short: as §6

[19] = qHTS RealTime-Glo MT Cell Viability Assay in HEK293 cells - 0 hour (AID 1224880)
In short: as §5

[20] = qHTS assay to identify small molecule agonists of the estrogen related receptor (ERR) signaling pathway from Tox21 library (AID 1224849; calls by dose curve; note: nearly all actives have a fitted effect of over 15% in size)
In short: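 ERR reporter cells (NTP line) pre-incubated 6 hours at 37 C, then exposed to compounds for 18 hours at 37 C. ONE-Glo luciferase luminescence was read after 30 minutes at room temperature.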
% is set by controls: 0 for no effect and ±100 for the full control effect.

C=CCCCCCCCCC(=O)O
inactive: outcome [1] | outcome [2] | outcome [3] | outcome [4] | outcome [5] | Potency [6] | Potency [7] | outcome [8] | outcome [9] | Potency [10] | Potency [11] | Potency [12] | max response [13] 12.5% and 0.601% | Potency [14] | outcome [15] | outcome [16] | Potency [17] | Potency [18] | outcome [19]

O=C(O)/C=C/C(=O)O
inactive: outcome [1] | outcome [2] | outcome [3] | outcome [4] | outcome [5] | Potency [6] | Potency [7] | outcome [9] | Potency [10] | Potency [11] | Potency [12] | max response [13] -4.18% and -12.4% | Potency [14] | outcome [15] | outcome [16] | Potency [17] | Potency [18] | outcome [19]

O=C(OCC1CCC2OC2C1)C1CCC2OC2C1 (configuration not stated)
inactive: outcome [1] | outcome [2] | outcome [3] | outcome [4] | outcome [5] | Potency [6] | Potency [7] | outcome [8] | outcome [9] | Potency [10] | Potency [11] | Potency [12] | max response [13] 2.18% and 1.6% | Potency [14] | outcome [15] | outcome [16] | Potency [17] | Potency [18] | outcome [19]

CCc1ccccc1CC
inactive: outcome [1] | outcome [3] | outcome [4] | outcome [5] | outcome [20] | Potency [6] | Potency [7] | outcome [8] | outcome [9] | Potency [10] | activity change, negative = cytotoxicity [11] 1.28% [at 15.8 µM] | Potency [12] | Potency [14] | outcome [15] | outcome [16] | Potency [17] | Potency [18] | outcome [19]

COCCOC(=O)c1ccccc1C(=O)OCCOC
inactive: outcome [1] | outcome [2] | outcome [3] | outcome [4] | outcome [5] | Potency [6] | outcome [8] | outcome [9] | Potency [10] | Potency [11] | Potency [12] | max response [13] 0.573% and 0.131% | Potency [14] | outcome [15] | outcome [16] | Potency [17] | Potency [18] | outcome [19]

COC(=O)CCCC(=O)OC
inactive: outcome [1] | outcome [2] | outcome [3] | outcome [4] | outcome [5] | Potency [6] | outcome [8] | outcome [9] | Potency [10] | Potency [11] | Potency [12] | max response [13] 4.51% and 15.2% | Potency [14] | outcome [15] | outcome [16] | Potency [17] | Potency [18] | outcome [19]

OCc1cccc(Oc2ccccc2)c1
inactive: outcome [1] | outcome [2] | outcome [3] | outcome [4] | outcome [5] | Potency [6] | outcome [9] | Potency [10] | Potency [11] | Potency [12] | max response [13] -0.677% and -9.74% | Potency [14] | outcome [15] | outcome [16] | Potency [17] | Potency [18] | outcome [19]

Reference: PubChem BioAssay (Tox21)
